This passage reports Potency and viability results from PubChem BioAssay (NCATS).

SMILES strings stand for the structures. Records with an inconclusive call do not appear. A number with no mark means an inactive call. Active and inactive are the calls of the source. Calls come from the whole dose curve; as a rule, active = well fitted cell-killing curve with a large enough effect; inconclusive = small, poorly fitted or top-dose-only effect, or effect the other way; inactive = no such curve, though single readings can be large or run the other way.
Note: nearly all actives have a fitted effect of over 35% in size.
Potency is the fitted concentration of half-maximal effect.

A short description of one test: Quantitative High-Throughput drug screen in 47 multiple myeloma cell lines against the NCATS MIPE library collection: SKMM1_PLB cell viability assay (AID 1919863). Particulars: SKMM1 myeloma viability, CellTiter-Glo ATP, 48 h; viability: hits give low values. The essentials:
(§1)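 MIPE 4.0 approved/investigational drugs; 500 cells/well; 48 h 37 °C humidified 5% CO2; CTG luminescence readout; DMSO = 100%, media = 0% viability.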
(In general: ATP-based viability assays read luminescence as a measure of living cells.)
On to `CC(C)n1nc(-c2ccc3oc(N)nc3c2)c2c(N)ncnc21`, for which the Potency was 0.0074 µM (active). As usually defined, the viability is a read-out of living cells in per cent, often relative to untreated cells. Regarding `COc1ccc2cc(-c3nc(-c4ccc(S(C)=O)cc4)[nH]c3-c3ccncc3)ccc2c1` (stereo unspecified), the viability was 106%. With `CNC(=O)c1ccccc1Sc1ccc2c(C=Cc3ccccn3)n[nH]c2c1`, the Potency was 13.2 µM (active).

With `CC(C)C(=O)Nc1ncc(-c2cc(C(F)F)nn2-c2c(Cl)cccc2Cl)s1`, the Potency was 16.6 µM (active). In the case of `Cc1nnc(C(C)C)n1C1C[C@H]2CC[C@@H](C1)N2CC[C@H](NC(=O)C1CCC(F)(F)CC1)c1ccccc1` (stereo partly specified), the viability is 147%. Take `CCOC(=O)C1=C(N)Oc2ccc(Br)cc2C1C(C#N)C(=O)OCC` (stereo unspecified): the Potency is 20.9 µM (active). On to `O=C(O)[C@H]1O[C@H](Oc2cc3oc(-c4ccccc4)cc(=O)c3c(O)c2O)[C@H](O)[C@@H](O)[C@H]1O`, for which the Potency was 20.9 µM (active). On the same count and under the same terms, next, `CC(C)=CC[C@@H](O)C1=CC(=O)c2c(O)ccc(O)c2C1=O`: 1.05 µM (active).

As to `Cc1ccccc1C(C(=O)NC1CCCCC1)N(C(=O)Cn1ccnc1C)c1cccc(F)c1` (stereo unspecified), the Potency is 0.469 µM (active). Take `CC(C)C(C)C=CC(C)C1CCC2C3=CC=C4CC(O)CCC4(C)C3CCC21C` (stereo unspecified): the viability was 135%. In the case of `CO[C@H]1C=CC=C(C)C(=O)NC2=CC(=O)C(NCCN(C)C)=C(C[C@@H](C)C[C@H](OC)[C@@H](O)[C@@H](C)C=C(C)[C@@H]1OC(N)=O)C2=O`, the Potency was 0.372 µM (active). `Clc1cc(Cl)cc(CNc2ncncc2-c2ccc3c(c2)OCO3)c1`: the Potency is 16.6 µM (active). In the case of `CN1[C@@H]2CCC[C@@H]1CC(NC(=O)c1nn(C)c3ccccc13)C2` (stereo partly specified), the viability was 111%. With `Cc1ccc(C(=O)Nc2cccc(C(F)(F)F)c2)cc1Nc1nc(-c2cccnc2)nc2c1cnn2C`, the Potency is 14.8 µM (active). Turning to `NC(=O)[C@@H](CCC(F)(F)F)N(Cc1ccc(-c2ncon2)cc1F)S(=O)(=O)c1ccc(Cl)cc1`, the Potency is 0.187 µM (active).

Regarding `CO[C@H]1C=CO[C@@]2(C)Oc3c(C)c(O)c4c(O)c(c5c(c4c3C2=O)NC2(CCN(CC(C)C)CC2)N=5)=NC(=O)C(C)=CC=C[C@H](C)[C@H](O)[C@@H](C)[C@@H](O)[C@@H](C)[C@H](OC(C)=O)[C@H]1C`, the viability is 99.2%. Consider `CC=CC(=O)N(CC)c1ccccc1C`, for which the viability was 126%. As for `COc1cc2ncnc(Nc3ccc(F)c(Cl)c3)c2cc1OCCCN1CCOCC1`, the Potency was 67.9 µM (active). In the case of `O=c1cc(-c2cccc3c2Sc2ccccc2S3)oc(N2CCOCC2)c1`, the Potency is 18.7 µM (active).

On to `COc1cccc([C@@H](C)NCCCc2ccccc2Cl)c1`, for which the viability is 122%. Turning to `Cc1c(O)cccc1C(=O)N[C@@H](CSc1ccccc1)[C@H](O)CN1C[C@H]2CCCC[C@@H]2C[C@@H]1C(=O)NC(C)(C)C`, the Potency is 20.9 µM (active). Still for that read-out and setting: the result for `O=C(CCCCCCC(=O)Nc1ccccc1)NO` reads 3.72 µM (active); that for `Clc1ccc(C(c2ccc(Cl)cc2)n2cc[n+](CC(OCc3ccc(Cl)cc3Cl)c3ccc(Cl)cc3Cl)c2)cc1` (stereo unspecified), 20.9 µM (active); that for `O=C1C(Cl)=C(NCCN2CCOCC2)C(=O)c2ncccc21`, 4.18 µM (active). With `CCC(=O)NC[C@H](Cc1ccc(OCCc2nc(-c3ccccc3)oc2C)cc1)NC(C)=CC(=O)c1ccc(C(F)(F)F)cc1`, the Potency was 18.7 µM (active). For `CC(=O)Nc1ccc([C@H](C)C(=O)Nc2ncc(C(C)C)s2)cc1`, the Potency is 8.33 µM (active). `Oc1ccc(C2CCN(c3ccnc4ccccc34)CC2)cc1O`: the viability was 103%. With `O=C1c2c(O)cc(O)cc2O[C@H](c2cc(O)c(O)c(O)c2)[C@H]1O`, the Potency was 20.9 µM (active). As for `CC1(C)CCC[C@@]2(C)[C@@H]1CC[C@@]1(C)OC(=O)C[C@H]21`, the Potency is 8.33 µM (active). `Oc1ccc(C2=Cc3ccc(O)cc3OC2)cc1`: the Potency was 11.8 µM (active). As to `CCOc1ccc(Nc2nc(-c3c(C)nc4ccccn34)cs2)cc1`, the Potency was 0.264 µM (active).

In the case of `NC1=N[C@@]2(c3cc(NC(=O)c4ccc(F)cn4)ccc3F)COC[C@@H]2CS1`, the viability was 111%.

The nature of the next test: Quantitative High-Throughput drug screen in 47 multiple myeloma cell lines against the NCATS MIPE library collection: U266_ATCC cell viability assay (AID 1919864). As to conditions: U266 myeloma viability, CellTiter-Glo ATP luminescence, 48 h; series mostly up to 45.8 µM. The essentials:
as §1
As for `CC(C)=CC[C@@H](O)C1=CC(=O)c2c(O)ccc(O)c2C1=O`, the Potency was 0.469 µM (active). `CO[C@H]1C=CC=C(C)C(=O)NC2=CC(=O)C(NCCN(C)C)=C(C[C@@H](C)C[C@H](OC)[C@@H](O)[C@@H](C)C=C(C)[C@@H]1OC(N)=O)C2=O`: the Potency was 0.0662 µM (active). Turning to `Cc1ccc(C(=O)Nc2cccc(C(F)(F)F)c2)cc1Nc1nc(-c2cccnc2)nc2c1cnn2C`, the Potency was 8.33 µM (active). Still for that read-out and setting: next, `CO[C@H]1C=CO[C@@]2(C)Oc3c(C)c(O)c4c(O)c(c5c(c4c3C2=O)NC2(CCN(CC(C)C)CC2)N=5)=NC(=O)C(C)=CC=C[C@H](C)[C@H](O)[C@@H](C)[C@@H](O)[C@@H](C)[C@H](OC(C)=O)[C@H]1C`: “inactive”; `CC=CC(=O)N(CC)c1ccccc1C`: “inactive”; `Cc1c(O)cccc1C(=O)N[C@@H](CSc1ccccc1)[C@H](O)CN1C[C@H]2CCCC[C@@H]2C[C@@H]1C(=O)NC(C)(C)C`: 18.7 µM (active).

For `Clc1ccc(C(c2ccc(Cl)cc2)n2cc[n+](CC(OCc3ccc(Cl)cc3Cl)c3ccc(Cl)cc3Cl)c2)cc1` (stereo unspecified), the Potency is 16.6 µM (active). For the compound `CC(=O)Nc1ccc([C@H](C)C(=O)Nc2ncc(C(C)C)s2)cc1`, the Potency was 4.69 µM (active). Take `O=C1c2c(O)cc(O)cc2O[C@H](c2cc(O)c(O)c(O)c2)[C@H]1O`: the Potency is 11.8 µM (active).
